Laboratory results as given in PubChem BioAssay (NCI).
Compounds without any hit were thinned out: in the full panel of roughly 79,000, 15% have a hit. Cut-off read from the data, not from the text of the source: active = growth inhibition above about 70%; inactive = the rest. Where a SMILES comes first, the peptide text is derived from it. The star is where a group is joined. Trt = c1ccc(C(c2ccccc2)(c2ccccc2)*)cc1; Benzhydryl = c1ccc(C(c2ccccc2)*)cc1; Cbz = O=C(OCc1ccccc1)*

What was measured:
[1] = NCI Yeast Anticancer Drug Screen. Data for the rad50 strain (AID 155);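 note: 0% = growth of vehicle-only cultures of the same strain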; details: S. cerevisiae rad50 strain growth inhibition; at 50.0 µM; stronger effect = higher value
How it was run: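 Readout: growth inhibition relative to vehicle-treated cultures. Compound exposure was carried out in a genetically defined yeast strain deficient in DNA damage repair.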

[2] = NCI Yeast Anticancer Drug Screen. Data for the mec2-1 strain (AID 157); details: S. cerevisiae mec2-1 strain, at 50.0 µM, stronger effect = higher value
How it was run: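 mec2-1 yeast strain, carrying an alteration in DNA damage repair or cell cycle control, was exposed to compounds; growth inhibition was measured relative to vehicle-treated controls.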

[3] = NCI Yeast Anticancer Drug Screen. Data for the sgs1 mgt1 strain (AID 161);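 note: 0% = growth of cultures given vehicle only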; details: S. cerevisiae sgs1 mgt1 strain, at 50.0 µM, stronger effect = higher value
How it was run: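 Compounds are added to genetically altered yeast, and growth is compared with cultures given vehicle alone to give percent inhibition.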

[4] = NCI Yeast Anticancer Drug Screen. Data for the cln2 rad14 strain (AID 165);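 note: 0% = growth equal to vehicle treated cultures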; details: S. cerevisiae cln2 rad14 strain, at 50.0 µM, stronger effect = higher value
How it was run: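 Yeast carrying cln2 and rad14 alterations (cell cycle control and DNA damage repair) were exposed to compounds. Growth inhibition was measured against vehicle-treated controls.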

[5] = NCI Yeast Anticancer Drug Screen. Data for the bub3 strain (AID 167); details: S. cerevisiae bub3 mutant strain, at 50.0 µM, stronger effect = higher value
How it was run: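 Readout: yeast growth inhibition, expressed relative to vehicle-only wells. The test organism is a mutant strain from a panel with lesions in DNA repair or checkpoint genes.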

[6] = NCI Yeast Anticancer Drug Screen. Data for the mlh1 rad18 strain (AID 175); details: S. cerevisiae mlh1 rad18 strain growth inhibition; at 50.0 µM; stronger effect = higher value
How it was run: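 Growth inhibition of the yeast strain was measured after compound exposure and expressed relative to vehicle-treated controls. The strain carries defined defects in DNA damage repair.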

Measured: growth inhibition

CCN(CC)C(=O)Cn1c(C)cc2ccccc21
inactive: [1] -18.1% | [2] -18.1% | [3] 7.9% | [4] -2.75% | [5] 8% | [6] -13.6%

CCOC(=O)/C=C\SCC(=O)OCC
inactive: [1] -8.95% | [2] -4.1% | [3] -6.3% | [4] -33.4% | [5] 4.1% | [6] -14.9%

O=C(O)CCC(=O)CCC(=O)c1ccc(O)c2ncccc12
inactive: [1] -6.55% | [2] 6.2% | [3] 16.8% | [4] 26.5% | [5] 16.2% | [6] 21.5%

COC(=O)C(Cc1ccccc1)NC(=O)C(Cc1ccccc1)NC(=O)CNC(=O)C(CSC(c1ccccc1)c1ccccc1)NC(=O)C(CSC(c1ccccc1)(c1ccccc1)c1ccccc1)NC(=O)OCc1ccccc1 (stereo not given) (Cbz-C(Trt)C(Benzhydryl)GFF-OMe; configuration not given here)
inactive: [1] -5.55% | [2] 25.4% | [3] 19% | [4] -14.9% | [5] -9.8% | [6] 28.1%

C=CC(=O)Nc1ccc(Br)cc1
inactive: [1] 2.85% | [2] -9.2% | [3] -4.35% | [4] -6.9% | [5] 8.65% | [6] 2.35%

O=C1NC(=O)C(=NC2C(=O)NC(=O)NC2=O)C(=O)N1
inactive: [1] 6.65% | [2] 29.4% | [3] 31.3% | [4] 1.5% | [5] 26.1% | [6] 19.8%

O=C1c2cc3c(-c4ccccc4)oc(-c4ccccc4)c3cc2C(=O)c2c(O)ccc(O)c21
inactive: [1] 1.2% | [2] -7.15% | [3] -20.6% | [4] -4.7% | [5] -5.75% | [6] 5.5%

O=C1Cc2ccccc2C(O)=C1c1cnccn1
inactive: [1] 6.3% | [2] 11.2% | [3] 19.6% | [4] -1.6% | [5] 0.25% | [6] 5.95%

Fc1c(F)c(F)c(CCc2c(F)c(F)c(F)c(F)c2F)c(F)c1F
inactive: [1] 11.2% | [2] -8.2% | [3] 15.9% | [4] -39.1% | [5] -41.4% | [6] 19.2%

CCCCCCCCCCCCCCCOc1ccc2ccccc2c1
inactive: [1] -11.4% | [2] 8.2% | [3] -5.8% | [4] -27.7% | [5] -7.05% | [6] -35.1%

O=C(NC1CCCCC1Cl)C1CCCCC1 (stereo not given)
inactive: [1] 17.1% | [2] 18.6% | [3] 2.15% | [4] 5.4% | [5] -6.7% | [6] -14.8%

CC(COCc1ccccc1)C1OC(C)(C)OC(C#N)C1C (stereo not given)
inactive: [1] -1.05% | [2] -1.4% | [3] -4.8% | [4] -20.4% | [5] 11.7% | [6] 14.3%

CCc1nc(N)nc(N)c1-c1ccc2nnn(O)c2c1
inactive: [1] -11.8% | [2] -7.45% | [3] -4.8% | [4] -40% | [5] 0% | [6] -3.1%

CC(=O)C(C(C)=O)C(C(C)=O)C(C)=O.[Cu]
inactive: [1] -26.8% | [2] -11.3% | [3] -21.1% | [4] -10.4% | [5] -18.4% | [6] -22.1%

CC(=O)[CH-]C(=O)c1ccccc1.CC(=O)[CH-]C(=O)c1ccccc1.CC[C@H](CCC(C)[C@H]1CCC2[C@@H]3CC=C4C[C@@H]([O-])CC[C@]4(C)C3CC[C@@]21C)C(C)C.CC[C@H](CCC(C)[C@H]1CCC2[C@@H]3CC=C4C[C@@H]([O-])CC[C@]4(C)C3CC[C@@]21C)C(C)C.Cl.[Ti+4] (stereo not given in full)
inactive: [1] 19% | [2] 3.9% | [3] 23.2% | [4] -11.2% | [5] 27.1% | [6] 5.05%

CCNC(=O)OCCN(C)CCOC(=O)NCC
inactive: [1] -10% | [2] 9.55% | [3] -4.15% | [4] -20% | [5] -7.7% | [6] -0.7%

CCCCCCCCSC1=NS(=O)(=O)c2ccccc21
inactive: [1] 64% | [2] 28.6% | [3] 44.5% | [4] 31.1% | [5] 49.2% | [6] 31.1%

CC(=O)NCCC(=O)NCCSC(C)=O
inactive: [1] -15% | [2] -12% | [3] 18.9% | [4] 6.15% | [5] -3.35% | [6] 9.25%

CC1CCN(C(=O)C(c2ccccc2)c2ccccc2)CC1
inactive: [1] 27% | [2] -7.05% | [3] -3.1% | [4] -18.8% | [5] 1.2% | [6] -4.75%

S=C1CSc2c(ccc3ccccc23)N1
inactive: [1] -30.8% | [2] -14.8% | [3] 19.2% | [4] 4.95% | [5] 19.9% | [6] -9.4%
